TDP1 cell CPT = qHTS for Inhibitors of human tyrosyl-DNA phosphodiesterase 1 (TDP1): qHTS in cells in presence of CPT. AID 686979, 2013. 420,000 tested, 12% active. chicken DT40 Tdp1-/-;hTDP1 cells + 20 nM CPT, ATP luminescence, 48 h. Potency, µM (top dose mostly 46.2 µM), for the others: top-dose activity change, negative = growth inhibition, most hits filed as inhibitors; further: potency means the concentration at half of the fitted maximal effect; nearly all actives have a fitted effect of over 55% in size
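Chicken DT40 Tdp1-/- cells complemented with human TDP1, 400 cells/well, exposed to compounds plus 20 nM camptothecin for at least 48 h at 37 C; viability read as ATP content by CellTiter-Glo luminescence.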
ELG1 repair inh = qHTS screen for small molecules that inhibit ELG1-dependent DNA repair in human embryonic kidney (HEK293T) cells expressing luciferase-tagged ELG1 | HEK293T ELG1-luciferase reporter, luminescence, 16 h; DNA damage induced by 5-fluorouridine | Potency, µM (top dose mostly 46.1 µM), inactives show at the highest dose activity change, negative = inhibition, actives largely listed as inhibitors | 330,000 tested, 2.3% active; further: potency means the concentration at half of the fitted maximal effect; nearly all actives have a fitted effect of over 55% in size
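Step one: seed 2,000 cells per well. Step two: pin-transfer compound or DMSO alongside 5-fluorouridine. Step three: incubate 16 hr, 37 °C, 5% CO2. Step four: add ONE-Glo, wait 30 min, read luminescence.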
IL1B secr inh = qHTS for Inhibitors of Inflammasome Signaling: IL-1-beta AlphaLISA Primary Screen; THP-1 LPS/ATP IL-1B secretion, AlphaLISA, 16 h; hits give low values; activity change, % at 57.5 µM; 360,000 tested, 4.7% active; AID 743279, 2014; in the data active means activity change below about -50%; inconclusive means mostly about -30% to -49%
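Secreted IL-1B measured by AlphaLISA bead assay after 16 h compound exposure of THP-1 cells; compounds (final up to 57.5 uM) added 1 h before LPS (250 ng/mL) and ATP (1.25 mM) stimulation; lower signal means less secretion.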
Gal4-VP16 FLuc = VP16 counterscreen qHTS for inhibitors of ROR gamma transcriptional activity. Drosophila S2 Gal4-VP16 UAS-luciferase, luminescence, 20 h. Potency, µM (titrated, usually from 53.6 µM), for inactives: at the highest dose activity, negative = inhibition, actives largely listed as inhibitors. 310,000 tested, 3.5% active. AID 2546, 2010;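 further: Gal4-VP16 expression switched on by copper sulfate through the metallothionein promoter; potency means the concentration at half of the fitted maximal effect; nearly all actives have a fitted effect of over 50% in size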
RORg inh = qHTS for inhibitors of ROR gamma transcriptional activity. AID 2551, 2010. 310,000 tested, 5.4% active. Drosophila S2 Gal4-RORgamma UAS-luciferase reporter, 20 h. Nuclear receptor ROR-gamma (Mus musculus), P51450. Potency, µM (top dose mostly 53.6 µM), inactives show at the top dose activity change, negative = inhibition, most hits filed as inhibitors; further: potency means the concentration at half of the fitted maximal effect; nearly all actives have a fitted effect of over 60% in size
Target sequence (P51450 whole entry, looked up, the tested form may be a part): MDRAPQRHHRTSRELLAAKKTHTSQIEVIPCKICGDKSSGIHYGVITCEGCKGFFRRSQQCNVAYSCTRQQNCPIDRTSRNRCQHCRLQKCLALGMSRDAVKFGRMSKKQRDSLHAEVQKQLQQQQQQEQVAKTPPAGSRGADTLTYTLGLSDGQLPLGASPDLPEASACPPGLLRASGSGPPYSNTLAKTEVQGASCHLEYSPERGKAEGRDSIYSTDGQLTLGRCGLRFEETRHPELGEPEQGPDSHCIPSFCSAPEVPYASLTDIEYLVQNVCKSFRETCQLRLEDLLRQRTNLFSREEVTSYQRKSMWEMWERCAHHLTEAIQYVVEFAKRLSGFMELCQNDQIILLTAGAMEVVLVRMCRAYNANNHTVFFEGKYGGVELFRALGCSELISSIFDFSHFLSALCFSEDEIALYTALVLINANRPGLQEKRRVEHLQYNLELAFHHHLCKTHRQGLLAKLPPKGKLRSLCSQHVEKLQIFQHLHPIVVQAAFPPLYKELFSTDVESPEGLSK
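ROR gamma transcriptional activity was tracked as Gal4-UAS luciferase output in stably transfected Drosophila Schneider cells, with compound added 1 hr before 700 uM copper sulfate induction and a 20 hr ambient-temperature incubation.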
TDP1 cell noCPT = qHTS for Inhibitors of human tyrosyl-DNA phosphodiesterase 1 (TDP1): qHTS in cells in absence of CPT; DT40 Tdp1-/- hTDP1 cells, no CPT, ATP luminescence, 48 h; AID 686978, 2013; 420,000 tested, 15% active; Potency, µM (top dose mostly 46.2 µM), for inactives: top-dose activity change, negative = growth inhibition, actives largely listed as inhibitors; further: potency means the concentration at half of the fitted maximal effect; nearly all actives have a fitted effect of over 55% in size
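Seeded 400 DT40-hTDP1 cells/well (vehicle DMSO, no 20 nM CPT); pinned compounds; ≥48 hr at 37 °C; CellTiter-Glo luminescence as viability measure.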
Numbers without * were called inactive; i = inactive; ? = inconclusive; / = no result given; [ ] = dose if it differs, or a comment. Rows were chosen to be rich in hits. Some 21% of all compounds tested hit in one or more screens of this group. Unless noted, the call rests on the fitted dose curve; in most records, active means well fitted curve in the direction sought with a large enough effect; inconclusive means small, poorly fitted or top-dose-only effect, or another doubt; inactive means no such curve, though single readings can be large; an effect the other way counts as inactive or inconclusive. On the % scale 0 is the no-effect control and ±100 the full control effect.

SMILES	TDP1 cell CPT	ELG1 repair inh	IL1B secr inh	Gal4-VP16 FLuc	RORg inh	TDP1 cell noCPT
COc1ccc2c(c1)c(C(=O)N/N=C/c1cn(C)c3ccccc13)c(C)n2C	?	-3.0%	31.4	?	?	?
COc1ccc(CCc2cc(OC)c(OC)c(OC)c2)cc1	0.82µM*	/	36.2	/	/	0.581µM*
Cc1ccc(OC(C)C(=O)Nc2ccccc2C(=O)N2CCN(C)CC2)cc1 (stereo unspecified)	-7.1%	4.1%	-11.8	/	/	-18.3%
COc1ccccc1CC(=O)N1CCC(CCC(=O)NC2CC2)CC1	-7.1%	7.8%	32.7	6.4%	-4.7%	0.8%
C/C(=N\Nc1nnc2c3ccccc3n(C)c2n1)c1ccc(C)o1	-18.1%	16.4µM*	-65.2*	5.3%	-40.3%	?
Cc1ccc(Cn2c(C(C)Nc3nc(-c4ccc(C)cc4)cs3)nc3cc(Cl)c(Cl)cc32)cc1 (stereo unspecified)	?	40.4%	-1.7	-18.6%	11.2µM*	-15.1%
CCN(CC(=O)NCc1ccc(Cl)cc1)C(=O)c1cccc(S(=O)(=O)Nc2ccc(OC)cc2)c1	?	-11.6%	-7.7	/	/	10.3µM*
CCc1nc2c(OCC(=O)c3ccc(Cl)cc3Cl)cccn2c1N(C)C(=O)c1ccncc1	?	/	2.8	/	/	?
c1ccc(N2CCN(c3ccccc3)C2c2ccncc2)cc1	-27.3%	?	-68.8*	-29.7%	?	-24.1%
CN(C)c1oc(/C=C/c2ccccc2)nc1C#N	-21.2%	?	2.0	0.1%	40.1%	-24.3%
Cc1cc2oc(C(=O)Nc3sc4c(c3C(=O)NCc3ccccc3)CCCC4)cc(=O)c2cc1C	3.3%	/	/	/	/	0.7%
Cc1nc2ccccc2n1-c1nc(-c2ccco2)cc(C(F)(F)F)n1	3.66µM*	-3.2%	?	7.9%	-35.8%	2.91µM*
COc1ccc(N2CCN(CCCNC(=O)c3ccc4nc(CCc5ccccc5)oc4c3)CC2)cc1	14.6µM*	/	/	/	/	16.4µM*
CC(=O)Nc1cc(-c2cccc(C(=O)N(C)C)c2)cn2c(-c3ccc(C(C)=O)cc3)cnc12	16.4µM*	/	?	/	/	11.6µM*
C=CC[C@H](CC(=O)NCCO)C(=O)N[C@@H](C)COC(=O)[C@@H](CC=C)CC(=O)OC(C)(C)C	-16.8%	?	4.6	/	/	-12.9%
COc1ccc(OC)c(S(=O)(=O)N/N=C\c2c[nH]c3ccccc23)c1	18.4µM*	-2.7%	i	-18.3%	?	9.2µM*
O=C(CCSc1nnc(-c2ccco2)o1)Nc1ccc(F)cc1	9.6%	-9.9%	0.0	-7.0%	28.6%	13.9%
CCS(=O)(=O)c1ncc(Cl)c(C(=O)Nc2c(C(=O)Nc3cccc(C)c3)oc3ccccc23)n1	1.03µM*	/	/	/	/	0.731µM*
CCCCC[C@H](O)/C=C/[C@H]1OC(O)C[C@H](O)[C@@H]1C/C=C\CCCC(=O)O (stereo partly specified)	/	/	/	5.8%	4.4%	/
COc1cccc(C(=O)Nc2ccc3c(c2)CCCN3C(=O)c2cccs2)c1OC	16.4µM*	?	?	-5.2%	24.7%	13µM*
C=C1C(N)CC2CC1C2(C)C (stereo unspecified)	6.4%	/	/	-6.7%	-2.0%	-4.2%
O=C(NCCCc1nc2ccccc2n1Cc1ccc(F)cc1)C1CCCCC1	?	/	/	/	/	25.9µM*
Cc1ccc([C@H]2N[C@]3(CCCN(Cc4ccco4)C3=O)[C@H]3C(=O)N(C)C(=O)[C@@H]23)cc1	-18.8%	/	11.9	/	/	-8.8%
COc1cc2[nH]c(=O)n(CCC(=O)N3CCN(Cc4ccccc4)CC3)c(=O)c2cc1OC	-5.7%	?	14.9	-17.3%	-1.9%	?
COc1cc2ccccc2cc1C(=O)N1CCc2ccccc21	16.4µM*	?	0.6	/	/	14.6µM*
SMILES	TDP1 cell CPT	ELG1 repair inh	IL1B secr inh	Gal4-VP16 FLuc	RORg inh	TDP1 cell noCPT
O=C(Nc1cccc(-c2csc(Nc3ccc(Cl)cc3)n2)c1)c1cc([N+](=O)[O-])cc(C(F)(F)F)c1	18.4µM*	?	-26.9	-8.7%	?	18.4µM*
C=CCOc1c(Br)cc(CNc2ccc(NC(=O)CCC)cc2)cc1OCC	?	?	0.0	-5.9%	?	16.4µM*
CN(CC(=O)Nc1ccc(F)c(F)c1F)C(=O)C1CSC2(C)CCC(=O)N12 (stereo unspecified)	-22.0%	4.0%	0.0	/	/	-0.4%
O=Cc1ccccc1Oc1ccccc1	?	14.8%	9.9	-0.4%	-6.0%	11.6µM*
Nc1ccc(-c2nc3ccccc3o2)cc1	-9.5%	?	8.5	0.4%	-25.2%	-1.2%
COC(=O)c1cc(OC)c(OC)cc1NC(=S)Nc1cc(Cl)ccc1OC	?	1.6%	-22.2	1.41µM*	1.26µM*	?
O=C(C#Cc1ccccc1)c1ccco1	1.3µM*	?	-100.6*	3.16µM*	2.82µM*	0.581µM*
c1ccc(OCCNc2ccn3nc(-c4cccs4)cc3n2)cc1	?	/	-15.4	/	/	?
Cc1ccccc1Nc1oc(-c2ccccc2)nc1-c1cccs1	/	/	/	-6.6%	23.7%	/
COc1ccc(O[C@H]2C=C[C@@H](c3ccccc3)O[C@@H]2COC(=O)CC/C(C)=N/O[C@H](C)c2cn([C@@H]3COC[C@H]3O)nn2)cc1	/	25.9µM*	/	-2.6%	?	/
O=C(COc1c(Br)cc(Br)c2cccnc12)Nc1ccccc1F	?	-0.4%	15.3	20µM*	?	18.4µM*
O=C(NCc1cccs1)C1CCCN(c2ncccn2)C1 (stereo unspecified)	-21.3%	7.8%	6.4	/	12.7%[0.365 µM]	-2.3%
COc1ccc(C(=O)OCc2cc(=O)n3nc(-c4cccs4)sc3n2)cc1	-16.8%	/	/	/	/	?

Screening results as filed in PubChem BioAssay.
